Many of the other results were omitted from the sample, so hits are more common in it than they were.
Artemis endo inh: Artemis (human) endonuclease inhibition; recombinant Artemis, quenched FAM hairpin cleavage fluorescence; 0.78% of 30,000 active; AID 686954; inhibition, % at 10 µM;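 active means at 10 µM dose, at least 30% inhibition, measured as corrected fluorescence normalized to stimulator and neutral control wells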
Target sequence (Q96SD1 whole entry, looked up): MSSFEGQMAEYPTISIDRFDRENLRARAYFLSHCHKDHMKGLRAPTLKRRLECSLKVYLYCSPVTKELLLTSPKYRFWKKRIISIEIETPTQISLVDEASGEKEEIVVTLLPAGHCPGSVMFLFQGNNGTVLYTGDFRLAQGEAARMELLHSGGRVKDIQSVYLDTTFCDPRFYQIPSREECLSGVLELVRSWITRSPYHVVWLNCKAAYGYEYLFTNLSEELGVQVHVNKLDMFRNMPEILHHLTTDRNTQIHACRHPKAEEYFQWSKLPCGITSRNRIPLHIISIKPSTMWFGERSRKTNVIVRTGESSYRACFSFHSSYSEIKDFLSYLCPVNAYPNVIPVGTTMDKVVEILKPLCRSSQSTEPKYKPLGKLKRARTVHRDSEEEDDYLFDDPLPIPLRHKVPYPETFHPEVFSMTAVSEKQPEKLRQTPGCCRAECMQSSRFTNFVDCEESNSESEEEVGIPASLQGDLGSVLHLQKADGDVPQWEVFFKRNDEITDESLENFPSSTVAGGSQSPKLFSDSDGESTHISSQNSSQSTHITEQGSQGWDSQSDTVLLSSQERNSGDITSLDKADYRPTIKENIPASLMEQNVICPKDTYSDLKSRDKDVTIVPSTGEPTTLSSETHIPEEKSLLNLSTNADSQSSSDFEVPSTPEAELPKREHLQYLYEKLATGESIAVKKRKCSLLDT
Starred values were filed as active, the others as inactive.

SMILES | Artemis endo inh
CCOC(=O)Nc1c(C(=O)OC)[nH]c2cccc(OC)c12 | -1
CC(=O)N(c1cccc(C)c1)C1SC(=O)N(c2ccccc2)C1=O (configuration not stated) | 37*
O=C(N/N=C/c1cn(-c2ccccc2)nc1-c1ccc(F)cc1)c1ccc(Br)o1 | 12
COc1cccc(-n2c(SCC(=O)N3c4ccccc4CC3C)nnc2-c2ccco2)c1 (configuration not stated) | 17
Cc1[nH][nH]c(=O)c1C(c1c(C)[nH][nH]c1=O)c1cn(Cc2cccc3ccccc23)c2ccccc12 | 47*
Cc1cc(C)n(C(=O)CSc2nnc(SCC(=O)n3nc(C)cc3C)s2)n1 | 0
O=C(c1ccccc1)c1nn(-c2ccccc2)c(=O)cc1C(F)(F)F | -4
c1ccc(-c2cc3ccccc3nc2N2CCCC2)cc1 | 2
CCn1c(NCc2cccs2)nc2ccccc21 | 2
O=C(O)CC(C(=O)O)c1cn(Cc2ccccc2)c2ccccc12 (configuration not stated) | 2
CCOc1cccc(-c2nn3c(-c4cc(C)[nH]n4)nnc3s2)c1 | 6
CCOc1ccc(/C(O)=C2/C(=O)C(=O)N(CCOCCO)C2c2ccc(F)cc2)cc1 (configuration not stated) | 5
CC(C)N1C(=S)SC2CS(=O)(=O)C=C21 (configuration not stated) | -4
CN1CCN(CCC(=O)Nc2ccc3c(c2)OCO3)CC1 | 2
CCOC(=O)c1cc2c(=O)n3cccc(C)c3nc2n(CC2CCCO2)c1=NC(C)=O (configuration not stated) | 2
CCCCn1c(=NC(=O)c2ccc3c(c2)OCO3)c(C#N)cc2c(=O)n3cccc(C)c3nc21 | 40*
Cc1cc(-c2nnc3sc(-c4ccc(Cl)cc4Cl)nn23)n[nH]1 | 6
CCOC(=O)N1CCN(C(=O)Cn2ccc3ccccc3c2=O)CC1 | 6
CN1CCN(c2nc(C#N)cc(-c3ccccc3)n2)CC1 | -4
O=C(COc1ccccc1)NNc1c2ccccc2nc2ccccc12 | 12
CCOc1ccccc1N1CN(CC)CNC1=S | 55*
c1cncc(-c2nnc3sc(C4CCCCC4)nn23)c1 | 2
Cc1cc(NC(=O)CSc2nc3ccccc3c(=O)n2-c2ccccc2)no1 | -6
COC(=O)c1ccc(C)c(NC(=O)CCSc2ccccc2)c1 | 1
CC1=C(C#N)C(=O)N(C)C(C)(C)C1 | -6
SMILES | Artemis endo inh
O=C(O)c1cc(-c2ccccc2Cl)n[nH]1 | -9
N#Cc1ccccc1Cn1cc(C#N)c2ccccc21 | 10
Cc1[nH]n(-c2cccc(Cl)c2)c(=O)c1C=NC12CN3CN(CN(C3)C1)C2 | 9
O=C(NNC(=O)c1cc(-c2ccc(Cl)cc2Cl)nc2ccccc12)Nc1ccccc1 | 6
Cc1cccc2cc(=O)[nH]c(C)c12 | -3
CC1Cc2ccccc2N1C(=O)CSc1nc2c(c(=O)n(C)c(=O)n2C)n1Cc1ccc(F)cc1 (configuration not stated) | 12
CCOc1ccc(/C=N/NC(=O)COc2ccccc2-c2ccccc2)cc1 | 17
COc1cccc(OC)c1-c1nn2c(-c3cc(-c4ccccc4)n[nH]3)nnc2s1 | 80*
COc1ncnc(OC)c1NC(=O)c1ccc(F)cc1 | -1
O=C(CCCN1C(=O)c2ccccc2C1=O)Nc1nncs1 | -2
COC(=O)c1ccc(Cl)c(-c2ccc(/C=N/NC(=O)Nc3ccccc3)o2)c1 | -2
Cc1ccc2[nH]c3c(N4CCc5ccccc5C4)ncnc3c2c1 | 9
Cc1nn(-c2ccccc2)c2sc(C(=O)OCc3nnc(-c4ccccc4)o3)cc12 | 10
Cc1cccc(C)c1OCC(=O)N/N=C/c1ccc2c(c1)OCO2 | -5
CC1=NOC(=O)/C1=C\c1ccc(-c2cc(Cl)ccc2Cl)o1 | 37*
COc1ccc(C(c2nnnn2Cc2ccccc2)N2CCN(C(=O)c3ccco3)CC2)cc1 (configuration not stated) | -4
CC1CC2(CCCCC2)Nc2ccc3ccccc3c21 (configuration not stated) | 13
CCc1nnc(NC(=O)CCC(=O)N2CCN(Cc3cc(F)ccc3OC)CC2)s1 | 16
CN(C)/N=C/c1c(O)ccc2ccccc12 | -1
O=C(c1ccccc1)c1nn(-c2ccc(Cl)cc2)c(=O)cc1C(F)(F)F | 1
O=C(Nc1ccc(Cl)cc1)c1ccc2c(c1)OCO2 | -5
COc1ccc(N2CCN(c3oc(COc4ccccc4)nc3C#N)CC2)cc1 | 14
COc1ccc(-n2c(SCC#N)nc3ccccc3c2=O)cc1 | 0
O=C(NNc1c2ccccc2nc2ccccc12)c1ccc(O)cc1O | 38*
Cc1ccc(S(=O)(=O)NCCC2(C(C)C)CCOC(C)(C)C2)cc1 (configuration not stated) | 3
SMILES | Artemis endo inh
Cc1ccccc1OCC(=O)NN1Cc2ccccc2C1=N | -8
COc1ccc(OC)c(C2C(C(=O)c3sc(C)nc3C)=C(O)C(=O)N2CCN2CCOCC2)c1 (configuration not stated) | 11
Cc1nc(CS(=O)(=O)c2ccc(Cl)cc2)cc(N2CCOCC2)n1 | -4
CCOc1ccccc1N1Cc2ccccc2C1 | 20
CCc1ccc(C2CC(c3ccco3)=NN2S(C)(=O)=O)cc1 (configuration not stated) | 1
O=C(NC(Cc1ccccc1)C(=O)O)/C(=C\c1ccco1)NC(=O)c1ccc(Br)cc1 (configuration not stated) | 21
CCOC(=O)N1CCN(C(=O)CCCN2C(=O)CSc3nc(C)cc(C)c32)CC1 | -8
OC(c1cccs1)c1nccc2ccccc12 (configuration not stated) | -1
O=C(COc1ccccc1C(=O)N/N=C\c1ccc(O)c(O)c1)N/N=C/c1ccc(O)c(O)c1 | 66*
CCC(=O)Nc1ccc(C(=O)Nc2ccc3c(c2)OCO3)cc1 | 36*
Cc1csc(=Nc2ccc(S(=O)(=O)N3CCOCC3)cc2)n1Cc1ccco1 | 16
Cc1onc(-c2ccccc2)c1C(=O)Nc1nc(-c2ccccc2)cs1 | -1
Cc1cccc(NC(=O)CC2SC(=O)N(c3ccccc3)C2=O)c1 (configuration not stated) | 2
Cc1ccc(NC(=O)CC2SC(=O)N(c3ccccc3)C2=O)cc1 (configuration not stated) | -4
COC(=O)c1[nH]c(=O)c2ccccc2c1O | 28
c1ccc(-c2nnc3sc(-c4csc5c4CCCC5)nn23)cc1 | 32*
CC1Cc2ccccc2N1C(=O)CSc1nnc2c(n1)[nH]c1ccccc12 (configuration not stated) | 36*
Cn1ccnc1SCc1cn2cc(Br)ccc2n1 | 3
Oc1c(Br)cc(C2N=C(c3ccccc3Cl)NO2)cc1Br (configuration not stated) | 31*
CCNC(=O)c1cc2c(=O)n3cccc(C)c3nc2n(Cc2ccc(C)cc2)c1=N | 7
CCC(=O)Nc1cccc(C(=O)/C=C/c2cc(Br)ccc2OC)c1 | 2
Clc1ccc(-c2nnc3sc(-c4ccc(Br)o4)nn23)cc1 | -64
O=C1c2ccccc2C(=O)c2c1oc(C(F)(F)F)c2C(=O)c1ccccc1 | 42*
CCOc1ccccc1N1CCN(C(=O)C(F)(F)F)CC1 | -4
Cc1ccccc1Nc1cc2ccccc2c(=O)[nH]1 | 31*
Oc1ccc2ccccc2c1C=NC12CN3CCN(CN(C3)C1)C2 | 41*
C=CCNC(=S)N/N=C/c1ccc(-c2cc(Cl)ccc2Cl)o1 | 1
Cc1ccc(Cn2ccc(NC(=O)c3c(-c4ccccc4Cl)noc3C)n2)cc1 | -1
Cn1c(SCc2ccc3c(c2)OCO3)nnc1-c1ccccc1 | 11

Compound activity deposited in PubChem BioAssay by Sanford-Burnham Center for Chemical Genomics.
